# TRHR PAM: allosteric enhancers of human TRH receptor; P34981; TRHR cells, fluo-8 calcium fluorescence, EC20 TRH enhancement; enhancement, % at 2 µM; 360,000 tested, 0.66% active; AID 493056; in the data active = enhancement above about 30%; note: 0% is about no effect
# Target sequence (P34981 whole entry, looked up): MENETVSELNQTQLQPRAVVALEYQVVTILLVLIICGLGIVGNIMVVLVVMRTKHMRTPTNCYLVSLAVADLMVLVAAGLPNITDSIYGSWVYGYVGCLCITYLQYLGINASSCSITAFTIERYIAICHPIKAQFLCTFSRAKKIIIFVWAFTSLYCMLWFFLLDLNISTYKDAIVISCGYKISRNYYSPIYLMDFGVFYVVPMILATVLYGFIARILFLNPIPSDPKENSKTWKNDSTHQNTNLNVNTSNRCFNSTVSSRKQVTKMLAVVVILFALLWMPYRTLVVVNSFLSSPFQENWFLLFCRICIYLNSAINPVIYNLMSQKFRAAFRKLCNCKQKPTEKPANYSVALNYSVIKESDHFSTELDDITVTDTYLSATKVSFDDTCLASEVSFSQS
#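 Enhancer read-out: after compound pinning and an initial kinetic agonist-mode read, an EC20 of TRH (10 nM final) was injected and fluo-8 calcium signal (Ex 480/Em 530) followed at 1 s/cycle for 100 cycles in TRHR-expressing cells.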
# D1 ag: agonists of human D1 dopamine receptor | P21728 | HEK293 T-REx D1 cells, calcium flux, agonist mode | activation, % at 2 µM | 360,000 tested, 1% active; note: 0% is about no effect
#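 Agonism was scored from calcium flux recorded over 180 s (1 read/s) after pintool compound addition, following a 10-cycle baseline. Cells were inducible force-coupled HEK293 TREx D1, plated overnight at 30 C and loaded with no-wash calcium dye.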
# TRHR ag: activates the human TRH receptor; TRHR cells, calcium flux fluo-8, FDSS agonist mode; activation, % at 2 µM; 360,000 tested, 0.18% active; note: 0% is about no effect
#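 TRHR-expressing cells, plated overnight in medium with 10% serum, were loaded with fluo-8 calcium dye at room temperature. After a 10 s baseline, library compound was pin-added and calcium release was recorded kinetically (ex 480/em 530) as agonist response.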
# D1 potentiator: human D1 dopamine receptor positive modulation; AID 504651; 360,000 tested, 0.036% active; potentiation, % at 10 µM; HEK293 TREx D1 cells, calcium flux, dopamine EC20 potentiation; P21728; in the data active = potentiation above about 30%; note: 0% is about no effect
# Epigenetic reg: derepresses silenced GFP reporter in murine cells; murine LDR cells, GFP reporter derepression, 30 h; Potency, µM (series often up to 53.9 µM), without a hit: at the top dose GFP activation, hits mostly activators; 280,000 tested, 0.2% active; active = well fitted activation curve with a large enough effect; note: potency is the fitted concentration of half-maximal effect; % of control where 0% means no effect; nearly all actives have a fitted effect of over 60% in size
#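 Murine LDR cells bearing a silenced CMV-driven GFP reporter were exposed to compound for 30 h at 37 C. After PBS washes, GFP-positive cells (20-120 um objects) counted by laser-scanning microplate cytometry.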
# D1 antag: human D1 dopamine receptor antagonism; HEK293 TREx D1 cells, calcium flux, dopamine EC80; stronger effect = lower value; activity change, negative = inhibition, % at 10 µM; 360,000 tested, 3.2% active; AID 504652; in the data active = activity change below about -30%; note: % is set by controls: 0 for no effect and ±100 for the full control effect
#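 Cells carrying a force-coupled, tetracycline-inducible human D1 receptor report calcium flux. Each well gets a 10 s baseline, compound with 180 s monitoring, then an EC80 dopamine stimulus with a second 180 s kinetic read.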
# Active calls of the source: *; x = not tested or not shown; [ ] = another dose, or the depositor's remark. The list is not random: actives were taken first. Their share in the collection is about 4.6%. Cut-off read from the data, not from the text of the source, unless noted: active = activation above about 30%; inactive = the rest.
SMILES,TRHR PAM,D1 ag,TRHR ag,D1 potentiator,Epigenetic reg,D1 antag
CCN(CC)S(=O)(=O)c1cc(-c2onc(C)c2C)ccc1OC,-3.5,2.5,0.0,-4.2,4.9%,-3.3
Cc1ccc(Cl)cc1NC(=O)Cn1c(=O)cc(C)c2c(C)nn(C)c21,1.9,12.7,-0.1,-5.7,0.0%,-9.9
COC(=O)C1=CO[C@@H](C)[C@H]2CN3CCc4c([nH]c5ccccc45)[C@@H]3C[C@H]12,-10.0,0.0,0.7,-7.2,7.9%[16.9 µM],-52.0*
CCCCCc1ccc(OCCCC[n+]2cccc(C)c2)c(CCCCC)c1,-0.9,3.9,-0.4,-4.2,0.0%,15.3
O=C1C2C(c3cccc(/C=C/c4ccccc4)c3)CC=CC2C(c2ccc(C(F)(F)F)cc2)N1Cc1ccccc1 (centres undefined),0.0,4.8,0.4,-3.8,-0.2%,36.1
Cc1ccccc1NC(=O)CN1C(=O)COc2ccc(Cl)cc21,-11.4,3.6,1.1,-8.9,0.0%,-91.5*
COc1ccc(Cc2c3cc(OC)c(OC)cc3cc[n+]2C)cc1OC,-2.2,2.1,-0.5,-5.8,2.3%,-19.4
COC(=O)c1ccc(N2CCN(C(C)=O)CC2)c(NC(=O)COc2ccccc2C)c1,-1.1,1.0,-0.1,-8.2,-6.0%,8.4
O=C(NCc1ccccc1)C1CCCN1S(=O)(=O)c1ccc(F)cc1 (centres undefined),-0.3,-0.1,-1.9,-0.8,x,4.8
CCc1cc(C(=O)Nc2ccccc2N2CCOCC2)sc1C,-2.8,2.5,0.0,1.8,x,21.7
CCCSC(=S)c1c(C)[nH]n(-c2ccccc2)c1=O,0.4,35.2*,0.3,-1.8,-1.3%,-11.4
Cc1ccc(Cn2c(CNS(=O)(=O)c3ccc(Cl)s3)nc3cccnc32)cc1,-1.9,2.0,-0.4,-3.5,0.8%,8.7
CCOc1ccc2oc(=O)cc(CN3CCN(c4ccccc4OC)CC3)c2c1,46.5*,0.9,-1.5,2.7,0.2%,18.5
COc1ccccc1OCC(=O)Nc1ccc(S(=O)(=O)N2CCOCC2)cc1,-2.8,-0.3,0.3,-0.9,x,-1.5
CCN(C(=O)C1CCN(S(=O)(=O)c2ccc3c(c2)oc(=O)n3C)CC1)c1cccc(C)c1,-5.5,0.8,0.3,x,-2.7%,-39.1*
Cn1c(=O)n(C)c2cc(N3CCOCC3)c(NC(=O)c3ccc(F)cc3)cc21,31.6*,1.8,0.2,1.6,x,2.7
O=C(c1ccc2c(c1)N(Cc1ccccc1F)C(=O)c1ccccc1S2=O)N1CCC(Cc2ccccc2)CC1 (centres undefined),-4.0,4.3,0.6,-3.3,-1.1%,3.3
CS(=O)(=O)Nc1ccccc1C(=O)Nc1cccc(Cl)c1,-1.9,37.9*,2.7,-0.8,-0.9%,-33.1*
Cc1ccc2c(c1)c1c(c(=O)n(-c3cccc(Cl)c3)c(=O)n1CC(=O)Nc1c(C)cccc1C)n2C,-2.1,-0.6,0.1,1.6,-1.0%,5.7
COc1ccc(NC(=O)C2(c3ccc(NC(=O)c4ccc(OC)cc4)cc3)CCCC2)cc1,1.4,1.1,0.3,2.9,-1.9%,9.3
COc1ccc(NC(=O)CCc2nc3c(C)nn(-c4ccc(C)cc4)c3n(C)c2=O)c(OC)c1,-3.6,-0.3,-0.9,1.5,4.0%,-9.9
c1ccc(NC2=NCCN2CCCC2CCCCC2)cc1,-2.5,32.9*,1.4,-3.1,x,-5.3
COc1cc(OC)c(CN2CCN(c3ccc(F)cc3)CC2)cc1Br,3.9,-0.1,0.2,-11.0,-1.1%,-31.5*
COc1cc(C(=O)Nc2nnc(C3CC3)s2)ccc1OCc1c(C)noc1C,-1.1,1.8,0.2,-5.2,-2.3%,-32.2*
O=C(Nc1nc(-c2ccccc2)ns1)c1cccs1,8.4,7.2,1.4,5.8,-1.1%,-32.3*
SMILES,TRHR PAM,D1 ag,TRHR ag,D1 potentiator,Epigenetic reg,D1 antag
Cc1ccccc1CNC(=O)CN1C(=O)C2CCCCN2c2ccc(C(=O)N3CCCC3)cc21 (centres undefined),3.4,-0.3,-0.8,-0.3,-0.6%,5.8
COCCNC(=O)c1ccc(-c2nc(CS(=O)(=O)c3ccccc3)c(C)o2)cc1,-4.7,2.5,-0.6,-0.1,4.9%,-15.3
CC1CCN(c2nc(-c3cccnc3)nc3scc(-c4ccccc4)c23)CC1,40.6*,1.4,-0.4,-4.2,0.0%,0.5
N#Cc1ccc(COc2ccc(CCO)cc2-n2nc3ccccc3n2)cc1,15.7,9.3,-0.7,-4.8,-9.5%,-23.6
Cc1ccc2nc(N(Cc3cccnc3)C(=O)c3ccco3)sc2c1,3.7,-1.4,0.0,-2.7,-0.6%,x
COc1ccc2cc(C(c3nnnn3C(C)(C)C)N3CCc4ccccc4C3)c(=O)[nH]c2c1 (centres undefined),10.9,-0.4,-0.2,-2.4,-3.4%,-45.0*
CSc1ccc(C2c3c(oc4cc(C)cc(C)c4c3=O)C(=O)N2CCO)cc1 (centres undefined),4.8,0.0,0.8,-0.8,-2.6%,-46.4*
CCN1CCN(C(c2ccc(F)cc2)c2c(O)cc(C)n(CCOC)c2=O)CC1 (centres undefined),-1.4,-0.4,0.2,2.6,-2.9%,3.9
COc1ccc(-c2nc(CN3CCC(C(=O)NCCc4ccccc4)CC3)c(C)o2)cc1OC,19.6,0.6,0.0,-0.3,0.0%,-23.3
Cc1cccc(C)c1NC(=O)c1ccc2c(c1)N(Cc1cccc(Cl)c1)C(=O)c1ccccc1S2=O (centres undefined),33.0*,13.8,-1.7,-5.2,0.1%,6.4
COc1cccc(OC)c1C(=O)Nc1sc2c(c1C(N)=O)CCN(Cc1ccccc1)C2,2.3,19.5,11.1,-4.4,x,8.0
COc1cccc(/C=C/C(=O)c2ccc(NS(=O)(=O)c3ccc(C)cc3)cc2)c1,4.9,2.5,-0.1,-4.5,-1.1%,-59.7*
Cc1cc(=O)oc2cc(OCCSCCN3CCCCC3)ccc12,-0.9,1.1,0.0,-4.2,1.0%,-37.1*
Nc1nc(SCc2ccccc2Cl)nc2nc3c(cc12)CCCC3,-16.4,0.4,0.0,0.4,-0.9%,-8.6
O=C(CNC(=O)c1ccc(Br)o1)NNC(=O)c1ccc(Br)cc1,-13.4,0.5,0.4,-2.1,x,4.9
COc1cc(NC(=O)CCNS(=O)(=O)c2ccc3c(c2)CCN3C(=O)C2CC2)cc(OC)c1,45.5*,0.0,0.2,-3.7,0.0%,4.5
O=C(Cn1c(=O)oc2cc(S(=O)(=O)N3CCCC3)ccc21)Nc1cccc(C(F)(F)F)c1,-3.4,11.5,-1.2,-2.5,5.8%,-38.8*
Cc1nc(-n2nc(C)c(Cc3ccc(Cl)cc3)c2C)sc1C(=O)N1CCC(C)CC1,5.2,1.0,1.0,2.0,-3.2%,0.9
O=C(NC(=S)NCc1ccco1)c1ccccc1,-2.9,2.0,-0.3,-4.2,-1.1%,-31.4*
Clc1ccc(OCCOCCNCc2ccccc2)cc1Cl,2.9,46.8*,1.7,-5.2,x,-25.7
CCc1ccc(NC(=O)CCS(=O)(=O)c2ccc3c(c2)oc(=O)n3C)cc1,9.7,-0.8,0.3,-5.7,-1.3%,-37.1*

# Source: PubChem BioAssay (National Center for Advancing Translational Sciences (NCATS))
